EPAC2 antag: antagonists of human EPAC2; Q8WZA2; hit rate 0.18% among 360,000; Potency, µM (series often up to 114 µM), usual class: inhibitors; EPAC2 GEF exchange of Rap1B-BODIPY-GDP, fluorescence; also: nearly all actives have a fitted effect of over 45% in size
Target sequence (Q8WZA2 whole entry, looked up): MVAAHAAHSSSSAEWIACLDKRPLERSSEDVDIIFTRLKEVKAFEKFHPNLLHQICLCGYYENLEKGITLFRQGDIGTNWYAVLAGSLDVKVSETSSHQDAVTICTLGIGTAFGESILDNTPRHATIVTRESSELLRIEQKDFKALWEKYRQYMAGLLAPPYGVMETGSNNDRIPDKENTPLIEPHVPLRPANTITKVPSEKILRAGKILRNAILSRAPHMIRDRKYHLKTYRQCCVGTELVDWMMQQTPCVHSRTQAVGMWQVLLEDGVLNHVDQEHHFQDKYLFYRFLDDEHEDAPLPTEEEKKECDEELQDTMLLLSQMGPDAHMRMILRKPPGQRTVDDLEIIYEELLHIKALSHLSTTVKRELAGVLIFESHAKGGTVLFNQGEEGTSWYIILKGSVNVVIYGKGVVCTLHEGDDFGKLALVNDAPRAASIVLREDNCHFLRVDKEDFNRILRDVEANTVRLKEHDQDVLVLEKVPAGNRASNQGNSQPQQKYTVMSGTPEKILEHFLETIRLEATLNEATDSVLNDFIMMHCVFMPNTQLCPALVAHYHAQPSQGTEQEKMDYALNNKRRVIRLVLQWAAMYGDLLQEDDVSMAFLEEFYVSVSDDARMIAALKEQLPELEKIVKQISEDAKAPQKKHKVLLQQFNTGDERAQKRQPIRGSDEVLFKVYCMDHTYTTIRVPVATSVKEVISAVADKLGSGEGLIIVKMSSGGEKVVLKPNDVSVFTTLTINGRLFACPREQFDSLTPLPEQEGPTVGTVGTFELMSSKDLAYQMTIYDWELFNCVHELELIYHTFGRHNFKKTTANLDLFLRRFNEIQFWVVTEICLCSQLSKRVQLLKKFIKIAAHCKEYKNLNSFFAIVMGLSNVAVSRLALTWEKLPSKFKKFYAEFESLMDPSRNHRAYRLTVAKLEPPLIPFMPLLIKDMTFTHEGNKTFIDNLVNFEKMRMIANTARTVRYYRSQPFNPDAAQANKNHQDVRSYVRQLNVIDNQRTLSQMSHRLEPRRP
BRCA1 expr up: activators of BRCA1 expression; MCF7-BRCA1-FFLuc reporter, luminescence, 48 h; response scale: scaled: vehicle 0%, 10 µM genistein 100%; Potency, µM (doses to about 46.1 µM), actives largely listed as activators; hit rate 1.1% among 380,000; AID 624202; also: nearly all actives have a fitted effect of over 80% in size
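MCF7 cells carrying a BRCA1-firefly luciferase reporter (2000 cells/well, phenol-red free MEM) were attached for 2 h at 37 °C, then given compounds for 48 h. Luminescence was read 15 min after luciferase reagent; activity normalized to genistein (10 microM) and DMSO.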
EPAC2 agonist: activates human EPAC2 exchange factor; Q8WZA2; EPAC2 activation, biochemical qHTS; response scale: 100% = 6.5 mM cAMP response; AID 720711; Potency, µM (doses to about 154 µM), usual class: activators; hit rate 0.079% among 360,000; also: nearly all actives have a fitted effect of over 50% in size
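Fluorescence exchange assay: 100 nM EPAC2 with 250 nM RAP1B-BODIPY-GDP and 50 uM GDP; compounds tested as a concentration-titration series (qHTS). Loss of Rap1-bound BODIPY-GDP fluorescence read at 480/540 nm; data normalized to 6.5 mM cAMP.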
EPAC1 antag: EPAC1 (human) antagonism; O95398; AID 720709; Potency, µM (titrated, usually from 115 µM), usual class: inhibitors; EPAC1 GEF assay, Rap1b-BODIPY-GDP exchange fluorescence; hit rate 0.14% among 360,000; also: nearly all actives have a fitted effect of over 50% in size
USP1-UAF1 inh: USP1/UAF1 (human) deubiquitinase inhibition. AID 743255. hit rate 0.23% among 390,000. recombinant USP1/UAF1, Ub-Rhodamine cleavage fluorescence. O94782. Potency, µM (highest dose often 57.1 µM), most hits filed as inhibitors; also: nearly all actives have a fitted effect of over 60% in size
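Step one: compound is pinned into 1nM USP1/UAF1 in HEPES pH 7.8 buffer with TCEP. Step two: 15 min room-temperature incubation. Step three: Ub-Rho (150nM final) starts cleavage, tracked by fluorescence over six one-minute reads.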
EPAC1 agonist: activates human EPAC1 exchange factor | Potency, µM (doses to about 154 µM), actives largely listed as activators | O95398 | EPAC1 agonist qHTS, biochemical assay; response scale: 100% = response to 6.5 mM cAMP | hit rate 0.073% among 360,000; also: nearly all actives have a fitted effect of over 60% in size
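Nucleotide exchange assay: 100 nM EPAC1 with 250 nM Rap1B loaded with BODIPY-GDP and 50 uM GDP, room temperature. Fluorescence (480/540 nm) read every 5 min for 30 min; signal change normalized to 6.5 mM cAMP as full agonist.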
Of the large screens only hits and unclear results are named; the others gave an inactive call. Most compounds without a hit are left out; they make up all but 1.4% or so of the library. Calls follow the shape of the dose curve; as a rule, active = well fitted curve in the direction sought with a large enough effect; inconclusive = small, poorly fitted or top-dose-only effect, or another doubt; inactive = no such curve, though single readings can be large; an effect the other way counts as inactive or inconclusive.

CCOc1ccc(-c2noc(-c3cccnc3)n2)cc1OC	BRCA1 expr up 8.91µM
O=C(c1cccc(Cl)c1)N1CCC(=O)N([C@H](COCc2cccc(Cl)c2)Cc2ccccc2)CC1	none (no result: USP1-UAF1 inh)
Cc1ccc(S(=O)(=O)Nc2ccc3ccccc3c2[N+](=O)[O-])cc1	EPAC2 antag inconclusive, EPAC1 antag inconclusive
O=[N+]([O-])c1cccc(/C=N/N2CCN(c3ccccn3)CC2)c1	BRCA1 expr up 8.9µM, USP1-UAF1 inh inconclusive
Cc1nn(CCc2nn[nH]n2)c2nc(-c3ccc(C4CCCCC4)cc3)cc(C(F)(F)F)c12	EPAC2 antag inconclusive, EPAC1 antag 79µM, USP1-UAF1 inh inconclusive
CCOc1ccc2nc(SCc3ccccc3C#N)sc2c1	BRCA1 expr up 7.9µM
O=C(/C=C/c1ccc(-c2ccc(F)cc2)o1)N1CCCC1	BRCA1 expr up 4µM
N#CCCN1CCN(C(=S)c2ccc(-c3cccc(Cl)c3)o2)CC1	BRCA1 expr up 10µM
Cc1cccc2c1-c1sc(C(=O)N3CCCCC3)cc1CO2	EPAC2 antag inconclusive, BRCA1 expr up 6.3µM
COc1ccc(CNC(=O)C2CC(c3ccc(OC)cc3)=NO2)cc1 (stereo not given)	none
Cc1c(C#N)c(NC(=O)COC(=O)c2cc(Cl)c3c(c2)OCCCO3)n(Cc2ccco2)c1C	none (no result: EPAC2 antag, EPAC2 agonist, EPAC1 antag, USP1-UAF1 inh, EPAC1 agonist)
CN(c1ccccc1)c1nc(N)c([N+](=O)[O-])c(N2CCCCC2)n1	EPAC2 antag inconclusive
COc1ccc(OCC(=O)Nc2ccc(C(=O)Nc3ccccc3C(=O)O)cc2)cc1	none
Cc1cc(SCc2ccc(C(F)(F)F)cc2)nc(=O)[nH]1	none
Clc1ccc(COn2nnc3ccccc32)c(Cl)c1	BRCA1 expr up 5.6µM
O=[N+]([O-])c1ccc(COn2nnc3ccccc32)cc1	none
Cc1ccc(S(=O)(=O)N2CCN(c3nc(-n4c(=O)[nH]c5ccccc54)nc4ccccc34)CC2)cc1	none (no result: EPAC2 antag, EPAC2 agonist, EPAC1 antag, USP1-UAF1 inh, EPAC1 agonist)
COc1ccc(NC(=O)/C(C#N)=C/c2ccc(OCc3cc(=O)n4nc(C)sc4n3)cc2)cc1	none (no result: EPAC2 antag, EPAC2 agonist, EPAC1 antag, EPAC1 agonist)
CC(O)(c1ccc(F)c(F)c1)c1nc(-c2ccc3ccccc3c2)cs1 (stereo not given)	none (no result: USP1-UAF1 inh)
O=C(NCc1ccncc1)c1ccc2nc(Cc3ccccc3F)oc2c1	none
CC(C)C[C@H](NC(=O)C1(c2ccccc2)CCN(C(=O)OC(C)(C)C)CC1)C(=O)N1CCC[C@H]1C(=O)O	EPAC2 antag 79µM, EPAC1 antag inconclusive
O=c1c(O)c(-c2cccs2)oc2ccc(Cl)cc12	USP1-UAF1 inh 25µM
O=C1NC[C@@H](CCCCN2C[C@H](Cc3ccc(O)cc3)N(CCc3ccc(O)cc3)C(=O)C2=O)N(CC2CCCCC2)C1=O	none (no result: USP1-UAF1 inh)
CN(C)c1ccc(NC(=O)COC(=O)CNC(=O)c2cccs2)cc1	none
CC(C)c1ccc(S(=O)(=O)/N=C2\C=C(NS(=O)(=O)c3ccccc3)C(=O)c3ccccc32)cc1	EPAC2 antag inconclusive, USP1-UAF1 inh inconclusive
CCCCCCSc1ccc([C@@H]2[C@@H]3C(=O)N(C)C(=O)[C@@H]3[C@]3(C(=O)OC)CCCCN23)cc1OC	none
CCc1nc2ccc(C(=O)NCCCN3CCCC3=O)cn2c1N(CC)C(=O)NCCc1ccccc1	none (no result: USP1-UAF1 inh)
COc1cc(Cl)c(NS(=O)(=O)c2ccc(-c3ccc(=O)[nH]n3)o2)c(OC)c1	none
Cc1n[nH]c(C)c1N1C(=O)c2cccc3c(N4CCCCCC4)ccc(c23)C1=O	USP1-UAF1 inh 25µM, EPAC1 agonist inconclusive
CCc1nc2ccc(C(=O)Nc3cc(-c4ccccc4)ccc3OC)cn2c1N(C)C(=O)c1cccc(OC)c1	none (no result: USP1-UAF1 inh)
O=C1S/C(=C\c2ccc(N3CCOCC3)o2)C(=O)N1Cc1ccc(F)cc1	EPAC2 agonist 112µM, USP1-UAF1 inh 5.6µM
Cc1ccc(CNC(=O)c2ccc(C)s2)cc1	BRCA1 expr up 13µM
Cc1ccc(S(=O)(=O)N2[C@@H](c3ccc(Cl)cc3)C(C(=O)O)=CC[C@H]2c2ccc(C(C)C)cc2)cc1	EPAC2 antag inconclusive, EPAC1 antag 50µM
Cc1ccc(C)c(S(=O)(=O)/N=C2\C=C(NS(=O)(=O)c3ccccc3)C(=O)c3ccccc32)c1	EPAC2 antag inconclusive, USP1-UAF1 inh 16µM
C#CCOc1nc(C)cc(C)c1S(=O)(=O)c1ccccc1C	EPAC2 antag 28µM
CCc1ccc(S(=O)(=O)/N=C2\C=C(NS(=O)(=O)c3ccccc3)C(=O)c3ccccc32)cc1	EPAC2 antag inconclusive, EPAC1 antag inconclusive, USP1-UAF1 inh 25µM
CCc1nnc(NS(=O)(=O)c2ccc(NC(=S)NC(=O)/C=C/c3ccc(C(C)C)cc3)cc2)s1	EPAC2 antag inconclusive, EPAC1 antag 79µM, USP1-UAF1 inh 25µM

Source: PubChem (National Center for Advancing Translational Sciences (NCATS))
